Here are results for 26 compounds from PubChem BioAssay AID903 (National Center for Advancing Translational Sciences (NCATS), 2007).

Screen size: about 55,000 compounds; about 340 (0.62%) were called active. Inconclusive results (about 3%) are left out. Calls follow the shape of the dose curve; as a rule, active = well fitted cell-killing curve with a large enough effect; inconclusive = small, poorly fitted or top-dose-only effect; inactive = no such curve, though single readings can be large or run the other way. The entries come from a sample that favours actives as a whole.
Potency is read from the fitted curve at half-maximal effect.

The assay is described as follows: qHTS Screen for Compounds that Selectively Target Cancer Cells with p53 Mutations: Cytotoxicity of p53 Null Cells at the Permissive Temperature. Also: nearly all actives have a fitted effect of over 55% in size.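 As to activity change, negative = cytotoxicity: 0% = DMSO only and -100% = full killing by 100 µM tamoxifen.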 The note with it: H1299-neo p53 null cells, ATP luminescence, 24 h, 32C; series mostly up to 46.1 µM; activity change, negative = cytotoxicity: at the top concentration. The source says: NIH Chemical Genomics Center [NCGC] NIH Molecular Libraries Screening Centers Network [MLSCN] MLSCN Grant: 1 X01 MH079844-01 Assay Submitter (PI): Dr. SUN, YI, University of Michigan NCGC Assay Overview: Synthetic Lethal Screen for Compounds to Kill Cancer Cells with p53 Mutation. Tumor suppressor gene p53 serves as a major cellular barrier against tumorigenesis. […] The goal of this screening is to identify small molecule probes that selectively kill cancer cells with mutations in p53. This screening was carried out using two lines of H1299 lung cancer cells. The H1299-p53 A138V line express a temperature sensitive p53 mutant (p53ts) in which the mutant p53 protein (A138V) is in the mutant confirmation when grown at 39C (the nonpermissive temperature) and in the wild type conformation when grown at 32C (the permissive temperature). A H1299-neo line (p53 null) grown at both 39C and 32C were used as counter-screens to filter out false positive associated with temperature shifting. The small molecular compounds that selectively target mutant p53-containing cancer cells were selected as candidate probes for further study. A cytotoxicity assay based on the measurement of ATP contents in cells was used in this screen. Concentration-responses of all the compounds in the library collection were determined in qHTS using the cell lines and temperature conditions as above.
NCGC Assay Protocol Summary: Both the H1299-p53A138V and H1299-neo cell lines were provided by Dr.Yi Sun, a PI at the University Michigan. The cells were maintained and cultured at 37C. The resuspended frozen cells were used to plate the cells in the 1536-well assay plates at a density of 600 cells per well in 5 ul medium. The assay plates with the cells were incubated at 37C for 16 to 30 hours before the experiments. The library compounds in DMSO solution were added to the cells in assay plates and incubated 24 hours at 39C (for mutant p53 conformation) or 32C (for normal p53 conformation as control). An ATP_lite assay kit (PerkinElmer) was used to determine the cell viability. Tomaxifen (100uM) was used as the positive control for cell killing. Data were normalized to the controls for basal activity (DMSO only) and 100% killing (100uM tamoxifen). AC50 values were determined from concentration-response data modeled with the standard Hill equation. P53 assay protocol: 1. Reagent; 5 uL H1299-p53A138V or H1299-neo cell cells/well 2. Time; overnight; 37C incubation 3. Compounds; 23 nL; 5.9 nM to 46 uM 4. Controls; 23 nL; Tamoxifen 100 uM 5. Time; 24 hr; 32C incubation 6. Reagent; 3 uL; ATP_Lite reagent 7. Time; 20 min; Room Temperature 8. Detection; Luminescence; Viewlux plate reader Keywords: p53, synthetic lethal, cancer, cell viability, cytotoxicity, H1299 cell line, luminescence, MLSMR, MLSCN, NIH Roadmap, qHTS, NCGC
For orientation: Quantitative high-throughput screening tests each substance at several concentrations.
As to `CN(C)CCCNC(=S)NCc1ccc(Cl)cc1`, the “activity change, negative = cytotoxicity” value is -7.09% (inactive). `COc1ccc(CCNC(=O)c2c3c(nc4ccccc24)C(=O)N(C2CCCCC2)C3)cc1OC`: the “activity change, negative = cytotoxicity” value is -8.55% (inactive). On the same count and under the same terms, next, `Cc1cc(C)cc(OC(C)C(=O)Nc2nc3c(s2)CCCC3)c1` (stereo unspecified): 7.37% (inactive); `O=C(Cn1cnc2c(oc3ccccc32)c1=O)Nc1ccc(OC(F)(F)F)cc1`: -6.42% (inactive); `CCn1c(O)c(N=NC(=O)c2cccc(S(=O)(=O)N3CCCCC3)c2)c2ccccc21`: -1.69% (inactive). On the same count and under the same terms, for `Cc1cc(C)c2oc(-c3cccc(NC(=O)c4cccc(F)c4)c3C)nc2c1` the value was -11.5% (inactive).

For the compound `Cc1cc(SCC(=O)NCCN2C(=O)CSC2=O)nc2ccccc12`, the “activity change, negative = cytotoxicity” value was -4.2% (inactive). On to `Cc1ccccc1NC(=O)c1c(NC(=O)c2ccccc2F)sc2c1CCC(C)C2` (stereo unspecified), for which the “activity change, negative = cytotoxicity” value was 1.58% (inactive). For `O=C(Cc1c[nH]c2ccccc12)N/N=C/c1cccc(F)c1`, the “activity change, negative = cytotoxicity” value is -18.8% (inactive). For the compound `O=S(=O)(c1ccc(Br)cc1)c1nnn2c1nc(NC1CCCCCC1)c1sccc12`, the “activity change, negative = cytotoxicity” value was 2.98% (inactive). Still for that read-out and setting: next, `Cc1ccc(CNC(=O)CCC(=O)N2CC(C)Sc3ccccc32)cc1` (stereo unspecified): 0.966% (inactive); `Cc1cccc(NC(=O)Cn2cc(S(=O)(=O)Cc3ccccc3Cl)c3ccccc32)c1`: 0.404% (inactive); `CC(=O)c1cccc(NC(=O)CSc2nc3c(c(=O)[nH]2)CCC3)c1`: 7.62% (inactive).

Take `Cc1cc(=O)n(CC(=O)Nc2cccc([N+](=O)[O-])c2)c(-n2nc(C)cc2C)n1`: the “activity change, negative = cytotoxicity” value was -0.133% (inactive). With `CCCc1nn2c(=O)cc(COC(=O)c3ccc(NC(=O)C(C)Oc4ccccc4)cc3)nc2s1` (stereo unspecified), the “activity change, negative = cytotoxicity” value is -6.2% (inactive). For the compound `Cc1ccc(CSc2nc3cccnc3n2Cc2ccc(C(=O)NC3CC3)cc2)cc1`, the Potency was 2.51 µM (active). On to `CC(C)Cn1c(C2CC(=O)N(c3ccccc3Cl)C2)nc2ccccc21` (stereo unspecified), for which the “activity change, negative = cytotoxicity” value was 1.17% (inactive). Regarding `O=C(Nc1ccc(Br)cc1)c1cc2nc(-c3ccccc3)cc(-c3ccccc3)n2n1`, the “activity change, negative = cytotoxicity” value is 1.89% (inactive). As to `CCOC(=O)C1=C(c2ccccc2)Nc2ncnn2C1c1ccc(Cl)cc1` (stereo unspecified), the “activity change, negative = cytotoxicity” value was 24.7% (inactive).

As to `COc1ccc(C(=O)Nc2onc3c2CCCC3)cc1`, the Potency is 7.94 µM (active). With `COc1ccc(C(=O)OCC(=O)NC(=O)CCSc2ccccc2)cc1`, the “activity change, negative = cytotoxicity” value is -8.99% (inactive). Still for that read-out and setting: for `COc1ccccc1N1CCN(C(=O)C2CCN(S(=O)(=O)c3c(C)noc3/C=C/c3ccc(C)cc3)CC2)CC1` the value was 8.32% (inactive). Consider `COc1ccc2oc(=O)c(-c3cn4c(n3)sc3cc(OC)ccc34)cc2c1`, for which the “activity change, negative = cytotoxicity” value was -2.92% (inactive). Regarding `O=C(NCc1ccccc1)C1CCN(S(=O)(=O)c2ccc3[nH]c(=O)ccc3c2)CC1`, the “activity change, negative = cytotoxicity” value is 2.92% (inactive). On the same count and under the same terms, next, `C/C(CC(=O)Nc1ccc(Cl)cc1)=N\NC(=O)C(=O)NCCO`: -8.76% (inactive); `COc1ccc(NC(=O)c2ccco2)cc1NC(=O)c1ccc(C#N)cc1F`: -5.82% [at 9.22 µM] (inactive).
